Only some compounds are listed: those with a hit (about 19% of all), similar ones and a draw of the others.
DT40 TDP1 CPT = growth inhibition of DT40 Tdp1-/-;hTDP1 cells with camptothecin (screen for TDP1 inhibitors) | Potency, µM (top dose mostly 46.2 µM), for the others: at the top dose activity change, negative = growth inhibition, actives largely listed as inhibitors | actives 12% (n = 420,000) | chicken DT40 Tdp1-/-;hTDP1 cells + 20 nM CPT, ATP luminescence, 48 h; further: potency means the concentration at half of the fitted maximal effect; nearly all actives have a fitted effect of over 55% in size
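Chicken DT40 Tdp1-/- cells stably complemented with human TDP1 were seeded at 400 cells/well in medium containing 20 nM camptothecin, exposed to pin-transferred compounds, and grown at 37 °C for at least 48 hr. Viability was read as ATP luminescence.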
IL1B secr inh = inflammasome signaling inhibition, IL-1 beta readout. THP-1 LPS/ATP IL-1B secretion, AlphaLISA, 16 h; stronger effect = lower value. activity change, % at 57.5 µM. actives 4.7% (n = 360,000). AID 743279; in the data active means activity change below about -50%; inconclusive means mostly about -30% to -49%
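THP-1 cells pretreated 1 hr with compounds (up to 57.5 uM final), then stimulated with LPS (250 ng/mL final) plus ATP (1.25 mM final); secreted IL-1B measured by AlphaLISA after 16 hr, decreased signal indicating inhibition.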
TDP1 cell noCPT = qHTS for Inhibitors of human tyrosyl-DNA phosphodiesterase 1 (TDP1): qHTS in cells in absence of CPT. DT40 Tdp1-/- hTDP1 cells, no CPT, ATP luminescence, 48 h. Potency, µM (highest dose often 46.2 µM), for inactives: at the highest dose activity change, negative = growth inhibition, usual class: inhibitors. actives 15% (n = 420,000). AID 686978, 2013; further: potency means the concentration at half of the fitted maximal effect; nearly all actives have a fitted effect of over 55% in size
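A cellular qHTS used chicken DT40 cells lacking endogenous Tdp1 but carrying stably transfected human TDP1. Compounds were applied without camptothecin, and cell growth kinetics were judged by ATP-dependent luminescence after ≥48 hr.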
HT1080 IDH1KD tx = HT-1080 IDH1 knockdown cell toxicity (counter line); Potency, µM (titrated, usually from 46.1 µM), inactives show at the highest dose activity, negative = toxicity, actives largely listed as cytotoxic; actives 2% (n = 360,000); HT-1080 IDH1 knockdown viability, ATP luminescence, 48 h;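 further: potency means the concentration at half of the fitted maximal effect; 0% = DMSO wells and -100% = cell-free medium wells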
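In this qHTS, HT-1080 cells depleted of IDH1 are exposed for 48 h at 37 °C to compound titrations. Toxicity is scored from CellTiter-Glo luminescence, with DMSO as full viability and medium alone as none.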
HT1080-NT tox = kills 2HG-producing HT-1080-NT fibrosarcoma cells | AID 686970 | actives 1.6% (n = 360,000) | Potency, µM (top dose mostly 46.1 µM), for inactives: at the highest dose activity, negative = less viability, actives largely listed as cytotoxic | HT-1080-NT fibrosarcoma viability, CellTiter-Glo ATP luminescence, 48 h;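 further: NT is the 2HG producing partner of a matched IDH1 knockdown line; potency means the concentration at half of the fitted maximal effect; 0% = DMSO-treated cells and -100% = media-only wells without cells; nearly all actives have a fitted effect of over 55% in size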
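Luminescent CellTiter-Glo readout after 48 hours of compound exposure at 37 degrees C defined viability of HT-1080-NT cells. Activity was normalized to DMSO wells and cell-free media wells; concentration-response curves were fitted and assigned curve classes.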
The depositor's hits bear a star; i = inactive; ? = inconclusive; · = not tested or not shown; [ ] = remark or other dose. Unless noted, the call rests on the fitted dose curve; in most records, active means well fitted curve in the direction sought with a large enough effect; inconclusive means small, poorly fitted or top-dose-only effect, or another doubt; inactive means no such curve, though single readings can be large; an effect the other way counts as inactive or inconclusive. Unless noted, on the % scale 0 is the no-effect control and ±100 the full control effect.

SMILES	DT40 TDP1 CPT	IL1B secr inh	TDP1 cell noCPT	HT1080 IDH1KD tx	HT1080-NT tox
Cc1ccc(N2C(=O)c3cccc4c(Oc5ccccc5[N+](=O)[O-])ccc(c34)C2=O)c(C)c1	10.3µM*	12.7	6.51µM*	3.8%	16.3%
O=C(NCc1ccco1)C1Cc2ccccc2CN1S(=O)(=O)c1ccccc1F (stereo not drawn)	18.4µM*	?	?	5.6%	11.1%
CCCCn1c(-c2ccc(Br)cc2F)nc2c1c(=O)[nH]c(=O)n2CC(C)C	20.6µM*	-68.4*	23.1µM*	-24.4%	?
CCOC(=O)c1nc2ccc(C)cc2c2c1C1CC(c3c(Cl)cccc31)N2C(=O)OCc1ccccc1 (stereo not drawn)	14.6µM*	11.4	18.4µM*	-29.4%	2.8%
O=C(CCc1ccccc1)NCc1ccccn1	-26.2%	23.2	-7.2%	5.2%	6.5%
CCN(C(=O)COC(=O)/C=C/c1cccc(Br)c1)C1CCS(=O)(=O)C1 (stereo not drawn)	3.1%	i	-9.9%	0.2%	-2.2%
CCOC(CNC(=O)CN1C(=O)COc2ccc(S(=O)(=O)N3CC(C)CC(C)C3)cc21)OCC (stereo not drawn)	-2.1%	?	-1.0%	-2.6%	-9.6%
Cc1ccc(C)c(NC(=O)COC(=O)c2ccc3ccccc3n2)c1	-18.4%	13.1	21.1%	2.9%	4.8%
N#Cc1c(NC(=O)c2cc(C3CC3)on2)sc2c1CCC2	10.3µM*	37.4	11.6µM*	?	?
Cc1ccc(C(=O)NCC(=O)OCC(=O)Nc2cc(S(=O)(=O)N3CCOCC3)ccc2Cl)s1	5.0%	1.9	-15.1%	3.3%	1.5%
CC1(C)C2CCC1(C)C(NC(=O)COC(=O)c1ccc(S(C)(=O)=O)c([N+](=O)[O-])c1)C2 (stereo not drawn)	5.01µM*	·	5.62µM*	·	·
Cc1ccc2[nH]c3c(c2c1)CN(C(=O)CN1CCN(Cc2ccc4c(c2)OCO4)CC1)CC3	?	-21.4	?	?	20.6µM*
CCCCOc1ccc(C(O)C(CN2CCCCC2)c2ccccc2)cc1 (stereo not drawn)	23.1µM*	?	23.1µM*	-12.6%	-13.6%
COC(=O)C(C)Oc1cc(OC(C)C(=O)OC)c2c(-c3ccccc3)cc(=O)oc2c1 (stereo not drawn)	-9.7%	17.0	-18.3%	-5.5%	-5.2%
Cc1ccc(C)c(N2CCN(C(C(=O)NC3CCCC3)C(C)C)CC2)c1 (stereo not drawn)	18.4µM*	-15.1	20.6µM*	2.6%	-2.7%
COCCCNC(=O)N1[C@H](c2cccs2)[C@@H](C)C(=O)[C@@H](C)[C@@H]1c1cccs1	?	·	-24.9%	·	·
COc1cc2nc(NC(=O)c3ccc(S(=O)(=O)N4CCc5ccccc54)cc3)sc2cc1OC	20.6µM*	·	14.6µM*	·	·
Cc1ccc(S(=O)(=O)N2CCN(c3nc(-c4cccs4)nc4nc[nH]c34)CC2)cc1	?	·	?	-9.1%	-19.7%
CCOc1cc(C(N)=O)cc(Cl)c1OCC	?	-1.6	23.1µM*	-11.0%	-6.8%
CCCn1c(=O)c2c(nc3n2CCCN3CCc2ccccc2)n(C)c1=O	?	1.2	?	-1.0%	3.0%
Cn1c(=O)oc2cc(S(=O)(=O)N3CCCC(C(=O)NCc4ccccc4Cl)C3)ccc21 (stereo not drawn)	-21.8%	·	-16.7%	·	·
Oc1cc2c(cc1O)[C@@H](c1ccccc1)CNCC2	?	16.6	?	?	?
Cc1cc(CN(C)C(=O)c2ccc3nc(Cc4ccccc4F)oc3c2)on1	?	-80.6*	?	-3.5%	-6.2%
COc1cc(Cl)ccc1NC(=S)N(CCCN1CCOCC1)Cc1cn(C)c2ccccc12	16.4µM*	?	20.6µM*	?	?
COc1ccc(NC(=O)CSc2nnc(NC(=O)Nc3ccccc3)s2)c(OC)c1	-0.4%	·	-7.1%	·	·
SMILES	DT40 TDP1 CPT	IL1B secr inh	TDP1 cell noCPT	HT1080 IDH1KD tx	HT1080-NT tox
COc1cc(=O)n2c(c1C(=O)N(C)Cc1nonc1C)CCN(C(=O)c1ccc(C)c(C)c1)CC2	0.0%[9.04 µM]	·	0.4%	·	·
CCC(=O)NC(c1cccs1)c1cc([N+](=O)[O-])c2cccnc2c1O (stereo not drawn)	20.6µM*	32.1	?	13µM*	?
COc1ccc(-c2cc(C(=O)N3CCCC3)c3ccccc3n2)cc1OC	-24.1%	-28.3	-12.5%	2.2%	1.4%
CCOc1ccc(C2NC(=O)C(C#N)=C(S)N2c2ccc(C)cc2)cc1OC (stereo not drawn)	?	-59.0*	?	-13.7%	-7.3%
COc1ccccc1C1CN(CCNC(=O)c2cscn2)Cc2ccccc2O1 (stereo not drawn)	13.4%[9.04 µM]	·	?	·	·
Oc1ccc(Cl)cc1CNCC1CCCCC1	14.6µM*	-63.8*	?	-1.7%	-4.0%
CC1Sc2ccc(S(=O)(=O)CCC(=O)NC3CCCC(C)C3C)cc2NC1=O (stereo not drawn)	20.6µM*	21.8	20.6µM*	-2.2%	-10.0%
COc1cccc(-c2sc3ccc(OC)cc3c2C#CC(C)(C)O)c1	23.1µM*	-87.5*	18.4µM*	-24.1%	-19.0%
COc1ccc(CCNC(=O)c2cc(Sc3cccc(Cl)c3)nc3ccccc23)cc1OC	8.2µM*	·	7.31µM*	·	·
COC(=O)c1ccc(OCC2c3cc(OC)c(OC)cc3CCN2C(=O)Cc2ccccc2)cc1 (stereo not drawn)	?	·	16.4µM*	·	·
COCCNC(=O)C1CCCN(S(=O)(=O)c2ccc3c(ccn3C)c2)C1 (stereo not drawn)	-28.8%	·	4.7%	·	·
CN(C)CCCN(CCCN(C)C)C(=S)Nc1ccc(S(=O)(=O)N2CCOCC2)cc1	-25.0%	-25.6	1.3%	-10.2%	-7.2%
CCN(CC)S(=O)(=O)c1ccc2c(c1)N(CC(=O)Nc1c(C)cccc1C)C(=O)C1CCCN21 (stereo not drawn)	-1.8%	·	-19.9%	·	·
CCCCn1c(-c2ccccc2C)nc2cc3[nH]c(=O)c(C(C)C)nc3cc21	20.6µM*	-25.6	?	-5.8%	-26.4%
CCCOc1ccc(/C=C/c2[nH]c(=O)[nH]c(=O)c2[N+](=O)[O-])cc1OCC	27.0%	-5.4	4.0%	-0.8%	7.1%
COc1ccc(Cl)cc1C(Nc1cccnc1)c1ccc2cccnc2c1O (stereo not drawn)	?	-66.4*	?	10.3µM*	?
Cc1ccnc(NC(=O)c2cc(-c3ccc(Cl)s3)nc3ccccc23)c1	10.3µM*	10.6	18.4µM*	-3.1%	-20.5%
CC1(C(=O)NC2CCCC2)CCC(=O)N1CCOc1ccccc1 (stereo not drawn)	1.4%	-10.4	5.0%	5.5%	22.1%

Screening results: PubChem, National Center for Advancing Translational Sciences (NCATS)
